In PubChem BioAssay (Tox21):
Records with an inconclusive call do not appear. The source made the active and inactive calls. Unless noted, the call rests on the fitted dose curve.

Experiments:
[1] = Nuclear factor erythroid 2-related factor 2/antioxidant responsive element (Nrf2/ARE) small molecule agonists: qHTS cell viability counter screen in human keratinocytes (AID 1919968; active means well fitted curve in the direction sought with a large enough effect in the repeat runs; an effect the other way counts as inactive or inconclusive; further: nearly all actives have a fitted effect of over 55% in size)
Summary of the method: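 KeratinoSens cells (HaCaT keratinocytes stably carrying an ARE-luciferase reporter) were seeded at 1,500 cells/well and rested 5 h at 37 C/5% CO2. They were then exposed to compounds in DMSO for 23 h. Viability was read by CellTiter-Fluor fluorescence after 1 h.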

[2] = biological target: Gonadotropin-releasing hormone receptor (Homo sapiens) (UniProt P30968); experiment: Human gonadotropin-releasing hormone receptor (GnRHR) small molecule agonists, calcium flux assay in GnRHR-HEK293 cells (AID 1920063); further: nearly all actives have a fitted effect of over 35% in size
Gonadotropin-releasing hormone receptor (Homo sapiens), sequence (P30968 whole entry, looked up): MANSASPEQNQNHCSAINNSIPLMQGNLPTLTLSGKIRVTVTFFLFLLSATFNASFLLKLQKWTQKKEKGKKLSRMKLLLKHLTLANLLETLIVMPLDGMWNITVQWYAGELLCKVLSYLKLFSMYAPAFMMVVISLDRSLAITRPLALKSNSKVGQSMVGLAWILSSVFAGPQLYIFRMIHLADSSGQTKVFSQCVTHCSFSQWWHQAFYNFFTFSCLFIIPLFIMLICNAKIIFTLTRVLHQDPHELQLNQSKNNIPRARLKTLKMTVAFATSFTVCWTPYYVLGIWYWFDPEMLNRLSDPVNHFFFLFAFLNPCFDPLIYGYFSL
Summary of the method: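 HEK293 cells stably expressing human GnRHR were plated 18 h at 37 °C, loaded with calcium dye 1 h at 37 °C, then given compound in agonist mode; fluorescence (Ex/Em 480/540) read kinetically for 3 min at 1 s intervals.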

[3] = biological target: KiSS-1 receptor (Homo sapiens) (UniProt Q969F8); experiment: Human kisspeptin (KISS1R) small molecule agonists, calcium flux assay in KISS1R-HEK293 cells (AID 1920064; active means well fitted curve in the direction sought with a large enough effect in the repeat runs; an effect the other way counts as inactive or inconclusive)
KiSS-1 receptor (Homo sapiens), sequence (Q969F8 whole entry, looked up): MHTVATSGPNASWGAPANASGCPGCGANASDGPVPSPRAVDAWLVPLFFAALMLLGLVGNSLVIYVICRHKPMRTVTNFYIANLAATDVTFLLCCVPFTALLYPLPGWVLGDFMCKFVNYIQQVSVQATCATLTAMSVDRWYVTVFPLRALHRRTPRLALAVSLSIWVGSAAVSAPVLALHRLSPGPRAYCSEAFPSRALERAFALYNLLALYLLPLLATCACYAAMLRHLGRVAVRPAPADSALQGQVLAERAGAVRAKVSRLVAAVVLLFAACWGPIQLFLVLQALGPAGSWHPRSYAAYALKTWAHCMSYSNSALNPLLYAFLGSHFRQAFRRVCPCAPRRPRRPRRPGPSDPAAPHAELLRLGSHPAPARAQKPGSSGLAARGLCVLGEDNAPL
Summary of the method: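 HEK293 cells stably expressing human KISS1R were plated 18 h at 37 °C, loaded with calcium dye for 1 h at 37 °C, then given compound by pin tool. Fluorescence (Ex/Em 480/540) was read kinetically for 3 min.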

[4] = G protein-coupled receptor (GPCR) small molecule agonists, calcium flux assay: HEK293 wild type cell line counter screen (AID 1920065)
Summary of the method: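 Cells were plated and cultured 18 h at 37 C/5% CO2, then loaded with calcium dye for 1 h at 37 C. Compounds in DMSO were pin-transferred in agonist mode, and fluorescence (Ex/Em 480/540) was read kinetically for 3 min at 1 s intervals.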

[5] = p53 small molecule agonists, cell-based qHTS assay with rat liver microsomes (AID 1963578)
Summary of the method: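 Metabolic activation is supplied by rat liver microsomes with NADPH (each 0.5 mg/mL final). p53RE-bla cells incubate with compound 16 h at 37 C; reporter activity is measured by LiveBLAzer fluorescence.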

[6] = p53 small molecule agonists, cell-based qHTS assay with human liver microsomes: qHTS cell viability counter screen (AID 1963579); further: nearly all actives have a fitted effect of over 45% in size
Summary of the method: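 After the 460/530 nm beta-lactamase read, CellTiter-Glo was added to the same wells and luminescence measured after 30 min at room temperature, giving viability of p53RE-bla cells treated 16 h with compounds plus microsomes and NADPH.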

[7] = p53 small molecule agonists, cell-based qHTS assay with rat liver microsomes: qHTS cell viability counter screen (AID 1963580); further: nearly all actives have a fitted effect of over 45% in size
Summary of the method: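 In HCT-116 cells carrying a p53 response element-bla reporter, compounds were metabolically activated in situ by rat liver microsomes with NADPH over 16 h. Cell ATP content then served as the cytotoxicity measure.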

[8] = p53 small molecule agonists, cell-based qHTS assay: qHTS cell viability counter screen (AID 1963581); further: nearly all actives have a fitted effect of over 45% in size
Summary of the method: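 p53RE-bla HCT-116 cells were exposed to compounds for 16 h at 37 C; after the beta-lactamase FRET read in the same wells, CellTiter-Glo was added and luminescence (intracellular ATP) read after 30 min at room temperature.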

[9] = biological target: 5-hydroxytryptamine receptor 2A (Homo sapiens) (UniProt P28223); experiment: 5-hydroxytryptamine receptor 2A (HTR2A) small molecule antagonists, cell-based qHTS assay (AID 1963586); further: nearly all actives have a fitted effect of over 45% in size
5-hydroxytryptamine receptor 2A (Homo sapiens), sequence (P28223 whole entry, looked up): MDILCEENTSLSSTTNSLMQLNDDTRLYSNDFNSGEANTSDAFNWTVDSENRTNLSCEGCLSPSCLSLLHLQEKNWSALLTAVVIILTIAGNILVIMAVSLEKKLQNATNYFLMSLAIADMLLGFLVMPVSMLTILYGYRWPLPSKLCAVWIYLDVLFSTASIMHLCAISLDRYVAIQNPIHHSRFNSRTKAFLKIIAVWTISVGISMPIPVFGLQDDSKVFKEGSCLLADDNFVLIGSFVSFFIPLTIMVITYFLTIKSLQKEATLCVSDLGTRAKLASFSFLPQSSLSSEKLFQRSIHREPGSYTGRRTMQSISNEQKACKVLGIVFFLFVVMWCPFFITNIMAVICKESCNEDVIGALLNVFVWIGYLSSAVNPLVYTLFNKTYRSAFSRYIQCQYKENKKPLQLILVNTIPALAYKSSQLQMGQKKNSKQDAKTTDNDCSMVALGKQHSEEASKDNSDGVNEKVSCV
Summary of the method: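 Antagonist-mode intracellular calcium assay: DOI (4 nM) added after 5 min compound pre-incubation at room temperature to dye-loaded HTR2A-CHO cells. Fluorescence followed for 3 min, sampled every second.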

[10] = biological target: 5-hydroxytryptamine receptor 2A (Homo sapiens) (UniProt P28223); experiment: 5-hydroxytryptamine receptor 2A (HTR2A) small molecule agonists, cell-based qHTS assay (AID 1963587); further: nearly all actives have a fitted effect of over 30% in size
Summary of the method: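 HTR2A-CHO cells, plated 18 h at 37 C/5% CO2, dye-loaded 1 h at 37 C; compounds in DMSO added by pin tool (agonist mode). Intracellular calcium flux read as kinetic fluorescence on FDSS over 2 min at 1 s intervals.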

[11] = biological target: Muscarinic acetylcholine receptor M1 (Homo sapiens) (UniProt P11229); experiment: Cholinergic receptor muscarinic 1 (CHRM1) small molecule antagonists, cell-based qHTS assay (AID 1963588); further: nearly all actives have a fitted effect of over 40% in size
Muscarinic acetylcholine receptor M1 (Homo sapiens), sequence (P11229 whole entry, looked up): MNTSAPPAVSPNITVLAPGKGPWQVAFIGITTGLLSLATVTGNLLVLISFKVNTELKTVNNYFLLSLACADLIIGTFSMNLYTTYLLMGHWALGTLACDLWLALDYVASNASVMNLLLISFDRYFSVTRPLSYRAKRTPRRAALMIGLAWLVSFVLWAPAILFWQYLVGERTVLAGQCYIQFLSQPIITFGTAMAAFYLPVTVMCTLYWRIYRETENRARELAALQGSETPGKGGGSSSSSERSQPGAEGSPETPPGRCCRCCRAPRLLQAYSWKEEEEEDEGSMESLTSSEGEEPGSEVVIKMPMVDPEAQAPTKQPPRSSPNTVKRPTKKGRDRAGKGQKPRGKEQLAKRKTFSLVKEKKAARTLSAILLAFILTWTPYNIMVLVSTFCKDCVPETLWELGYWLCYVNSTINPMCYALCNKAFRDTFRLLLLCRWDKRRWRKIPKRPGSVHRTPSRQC
Summary of the method: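 CHRM1-CHO calcium-flux assay, antagonist mode. Cells were seeded 18 h, dye-loaded 1 h at 37 C and given compound for 5 min at RT, then acetylcholine was added at 50nM. FDSS fluorescence was read 3 min; 15 concentrations, three runs.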

[12] = biological target: Muscarinic acetylcholine receptor M1 (Homo sapiens) (UniProt P11229); experiment: Cholinergic receptor muscarinic 1 (CHRM1) small molecule agonists, cell-based qHTS assay (AID 1963589); further: nearly all actives have a fitted effect of over 35% in size
Summary of the method: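 CHO cells stably expressing human CHRM1, seeded 18 h at 37 C/5% CO2, dye-loaded 1 h at 37 C, then given compound in agonist mode; intracellular calcium fluorescence read kinetically at 1 s intervals. Fifteen concentrations, three independent runs.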

[13] = cAMP Responsive Elements (CRE) small molecule agonists, cell-based qHTS assay (AID 1963590)
Summary of the method: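 CRE-bla HEK 293T cells in DMEM with 10% dialyzed FBS, NEAA, pyruvate and 25 mM HEPES were plated 18 h at 37 C/5% CO2, then exposed to compounds in DMSO for 3 h before LiveBLAzer B/G FRET substrate addition.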

[14] = cAMP Responsive Elements (CRE) small molecule antagonists, cell-based qHTS assay (AID 1963591; active means well fitted inhibition curve with a large enough effect in the signal ratio in the repeat runs, not every such curve was filed as active; the % refers to the signal ratio)
Summary of the method: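 CRE-bla HEK293T cells were plated 18 h at 37 °C/5% CO2, pinned with compound in DMSO, then stimulated with NKH477 at 0.25 uM final for 3 h. LiveBLAzer B/G FRET substrate was added and plates incubated 2 h at room temperature.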

[15] = biological target: D(2) dopamine receptor (Homo sapiens) (UniProt P14416); experiment: Dopamine D2 receptor (DRD2) small molecule agonists, cell-based qHTS assay (AID 1963594); further: nearly all actives have a fitted effect of over 35% in size
D(2) dopamine receptor (Homo sapiens), sequence (P14416 whole entry, looked up): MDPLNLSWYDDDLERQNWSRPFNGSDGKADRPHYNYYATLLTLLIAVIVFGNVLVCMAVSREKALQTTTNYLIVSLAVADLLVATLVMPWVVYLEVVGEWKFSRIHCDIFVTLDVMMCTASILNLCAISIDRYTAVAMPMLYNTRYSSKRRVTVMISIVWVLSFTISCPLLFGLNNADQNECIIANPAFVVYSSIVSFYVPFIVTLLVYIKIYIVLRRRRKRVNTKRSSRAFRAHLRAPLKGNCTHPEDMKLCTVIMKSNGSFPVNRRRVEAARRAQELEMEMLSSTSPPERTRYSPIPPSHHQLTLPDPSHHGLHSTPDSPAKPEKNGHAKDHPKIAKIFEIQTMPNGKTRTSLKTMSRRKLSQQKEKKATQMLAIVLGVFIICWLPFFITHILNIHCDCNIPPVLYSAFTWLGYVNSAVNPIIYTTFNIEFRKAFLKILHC
Summary of the method: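 HEK293 cells stably expressing DRD2 were cultured 24 h at 37 C, then given Ro20-1724 (0.1 mM final) and compounds for 10 min at room temperature. NKH477 (200nM) was then added for 30 min. cAMP was read by HTRF.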

[16] = biological target: D(2) dopamine receptor (Homo sapiens) (UniProt P14416); experiment: Dopamine D2 receptor (DRD2) small molecule antagonists, cell-based qHTS assay (AID 1963595; active means well fitted inhibition curve with a large enough effect in the signal ratio in the repeat runs, with a control signal flat; the % refers to the signal ratio)
Summary of the method: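 In this cell-based antagonist screen, compounds act for 10 min at room temperature before a 30 min challenge with 12 nM quinpirole and 200 nM NKH477. cAMP is quantified by HTRF competition in DRD2-HEK293 cells containing 0.1 mM Ro20-1724.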

[17] = p53 small molecule agonists, cell-based qHTS assay with human liver microsomes (AID 1963577);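 further: p53 response element beta-lactamase reporter cells with liver microsomes plus NADPH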
Summary of the method: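 Steps: plate p53RE-bla cells, incubate 5 h at 37 C; add compound in DMSO; add microsomes (0.5 mg/mL final) and NADPH (0.5 mg/mL final); incubate 16 h at 37 C; add LiveBLAzer, 2 h RT; read fluorescence.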

[18] = p53 small molecule agonists, cell-based qHTS assay (AID 1963582; active means well fitted activation curve with a large enough effect in the signal ratio in the repeat runs, not every such curve was filed as active; the % refers to the signal ratio)
Summary of the method: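 p53RE-bla beta-lactamase reporter cells rested 5 h at 37 C/5% CO2, then received compounds in DMSO by pin transfer and were incubated 16 h at 37 C. LiveBLAzer B/G FRET substrate was loaded for 2 h at room temperature before fluorescence reading.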

[19] = biological target: Beta-2 adrenergic receptor (Homo sapiens) (UniProt P07550); experiment: Adrenergic beta2 receptor (ADRB2) small molecule antagonists, cell-based qHTS assay (AID 1963592); further: series mostly up to about 92 µM; nearly all actives have a fitted effect of over 50% in size
Beta-2 adrenergic receptor (Homo sapiens), sequence (P07550 whole entry, looked up): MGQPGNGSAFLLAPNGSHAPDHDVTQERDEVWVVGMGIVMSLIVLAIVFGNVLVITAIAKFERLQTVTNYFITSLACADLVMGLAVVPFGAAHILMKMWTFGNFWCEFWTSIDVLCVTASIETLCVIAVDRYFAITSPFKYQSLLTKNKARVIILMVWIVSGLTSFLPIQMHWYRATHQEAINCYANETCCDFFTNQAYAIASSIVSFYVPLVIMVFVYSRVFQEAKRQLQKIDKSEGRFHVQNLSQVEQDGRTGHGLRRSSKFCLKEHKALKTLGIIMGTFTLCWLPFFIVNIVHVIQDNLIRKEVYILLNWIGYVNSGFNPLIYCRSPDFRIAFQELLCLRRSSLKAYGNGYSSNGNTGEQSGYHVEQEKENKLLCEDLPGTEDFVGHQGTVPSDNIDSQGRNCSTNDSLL
Summary of the method: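 Cells (CHO, stable ADRB2 overexpression) incubated 18-20hr at 37C; compounds added from DMSO; agonist mix (1nM isoproterenol, 100uM IBMX, 25uM Ro-20-1724) added; 0.5hr RT; d2-cAMP and anti-cAMP-cryptate added; 1hr RT; 665/615 nm read.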

[20] = biological target: Beta-2 adrenergic receptor (Homo sapiens) (UniProt P07550); experiment: Adrenergic beta2 receptor (ADRB2) small molecule agonists, cell-based qHTS assay (AID 1963593);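 further: CHO cells stably overexpressing human ADRB2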
Summary of the method: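 CHO cells stably over-expressing ADRB2 were plated overnight at 37C, then dosed with compounds plus a stimulation mix containing 100uM IBMX and 25uM Ro-20-1724 for 0.5hr at room temperature. cAMP was measured by HTRF competition, 1hr.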

Measured: Potency

CC1(C)[C@@H](OC(=O)CCC(=O)O)CC[C@]2(C)[C@H]3C(=O)C=C4[C@@H]5C[C@@](C)(C(=O)O)CC[C@]5(C)CC[C@@]4(C)[C@]3(C)CC[C@@H]12
inactive: [1] | [2] | [3] | [4] | [5] | [6] | [7] | [8] | [9] | [10] | [11] | [12] | [13] | [14] | [15] | [16]

CCN(CC)c1ccc(N=Nc2ccccc2)cc1
inactive: [1] | [2] | [3] | [4] | [17] | [6] | [7] | [8] | [18] | [9] | [10] | [11] | [12] | [14] | [19] | [20] | [16]

CCCCCC
inactive: [1] | [2] | [3] | [4] | [17] | [6] | [7] | [8] | [18] | [9] | [10] | [11] | [13] | [14] | [19] | [16]

COc1ccc2c(c1)c(CC(=O)OC/C=C(\C)CC/C=C(\C)CCC=C(C)C)c(C)n2C(=O)c1ccc(Cl)cc1
inactive: [1] | [2] | [3] | [4] | [5] | [6] | [7] | [8] | [18] | [9] | [10] | [11] | [12] | [19] | [20] | [15] | [16]

CS(C)=O
inactive: [1] | [2] | [3] | [4] | [5] | [6] | [7] | [8] | [18] | [13] | [14] | [19] | [20] | [15] | [16]

CCC(C)OC(=O)N1CCCCC1CCO (stereo not given)
inactive: [1] | [2] | [3] | [4] | [5] | [6] | [7] | [8] | [18] | [9] | [10] | [11] | [12] | [13] | [14] | [19] | [15] | [16]

NC(=O)CCCCC1CCSS1 (stereo not given)
inactive: [1] | [2] | [3] | [4] | [17] | [7] | [8] | [18] | [9] | [10] | [12] | [13] | [14] | [19] | [15] | [16]
